Measured values as given in PubChem BioAssay (NCATS).
Records with an inconclusive call do not appear. A number with no mark means an inactive call. Active and inactive are the calls of the source. The call rests on the fitted dose curve; in most records, active means well fitted curve in the direction sought with a large enough effect; inconclusive means small, poorly fitted or top-dose-only effect, or another doubt; inactive means no such curve, though single readings can be large; an effect the other way counts as inactive or inconclusive.

What was measured:
[1] = Tertiary RLuc qRT-PCR qHTS assay for Zika virus inhibitors (AID 1347169); further: nearly all actives have a fitted effect of over 55% in size; on activity change, negative = inhibition: top concentration of the series differs between compounds; on the % scale 0 is the no-effect control and ±100 the full control effect
Summary of the method: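 Orthogonal cell-based readout: luminescence measured 1-1.5 hrs after adding live-cell Renilla substrate to Vero cells that had been infected with ZIKV-RLuc (MOI 1-2) post-compound, incubated 48-72 hrs at 37 degrees C.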

[2] = OV-KATE Cancer Cell Toxicity qHTS against the NCATS CANVASS Library (AID 1347345); conditions: OV-KATE cells viability, CellTiter-Glo luminescence, 72 h
Summary of the method: (§1)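 Viability was assessed by adding CellTiter-Glo reagent to treated cultures and reading luminescence after 15min at room temperature. Treatment lasted 72 h at 37 degrees C/5% CO2, using an 11-point series on 1000 cells/well.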

[3] = HPAF-II Cancer Cell Toxicity qHTS against the NCATS CANVASS Library (AID 1347346); conditions: HPAF-II viability, CellTiter-Glo ATP luminescence, 72 h; further: nearly all actives have a fitted effect of over 55% in size
Summary of the method: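 Cytotoxicity read-out was CellTiter-Glo luminescence after 72 h at 37 degrees C exposure of HPAF-II cells (1000/well) to compounds in an 11-point titration.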

[4] = UWB1.289 Cancer Cell Toxicity qHTS against the NCATS CANVASS Library (AID 1347347); conditions: UWB1.289 viability, CellTiter-Glo luminescence, 72 h; further: nearly all actives have a fitted effect of over 60% in size
Summary of the method: as §1

[5] = OV-SAHO Cancer Cell Toxicity qHTS against the NCATS CANVASS Library (AID 1347348); conditions: OV-SAHO viability, CellTiter-Glo luminescence, 72 h; further: nearly all actives have a fitted effect of over 55% in size
Summary of the method: as §1

[6] = Panc-1005 Cancer Cell Toxicity qHTS against the NCATS CANVASS Library (AID 1347349); conditions: Panc-1005 viability, CellTiter-Glo luminescence, 72 h; further: nearly all actives have a fitted effect of over 60% in size
Summary of the method: as §1

[7] = SW1088 Cancer Cell Toxicity qHTS against the NCATS CANVASS Library (AID 1347350); conditions: SW1088 viability, CellTiter-Glo luminescence, 72 h; further: nearly all actives have a fitted effect of over 75% in size
Summary of the method: as §1

[8] = U-118MG Cancer Cell Toxicity qHTS against the NCATS CANVASS Library (AID 1347351); conditions: U-118MG viability, CellTiter-Glo luminescence, 72 h
Summary of the method: as §1

[9] = COV-362 Cancer Cell Toxicity qHTS against the NCATS CANVASS Library (AID 1347352); conditions: COV-362 viability, CellTiter-Glo luminescence, 72 h
Summary of the method: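 Toxicity was measured as CellTiter-Glo luminescence after 72 h exposure to an 11-point compound series. Compound was added to 1000 cells/well 4 h after seeding.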

[10] = A2780 Cisplatin Sensitive Ovarian Cancer Cell Toxicity qHTS against the NCATS CANVASS Library (AID 1347353); conditions: A2780 ovarian cancer viability, ATPLite luminescence, 72 h; further: nearly all actives have a fitted effect of over 60% in size
From the text: Natural products and their derivatives continue to be wellsprings of nascent therapeutic potential. However, many laboratories have limited resources for biological evaluation, leaving their previously isolated or synthesized compounds largely or completely untested. To address this issue, the Canvass library of natural products was assembled (https://tripod.nih.gov/canvass), in collaboration with academic and industry researchers, for quantitative high-throughput screening (qHTS) across a diverse set of cell-based and biochemical assays. The pure (>85% purity by liquid chromatography/mass spectrometry [LC/MS]) Canvass library of 346 natural products were submitted by 45 academic laboratories and companies around the world. We collected pure natural products to circumvent deconvolution and structure elucidation due to time and resource limitations. The library was formatted into 1536-well plates and evaluated in 50 qHTS (in an 11-pnt concentration series) bioassays with broad scope of disease-relevant mechanisms. The resulting data set from 50 different assays was then systematically analyzed to identify overall trends and specific natural products with interesting biological activities. […]
Cancer Cell Toxicity protocol 1. […] Luminescence signal was acquired via the ViewLux plate reader (PerkinElmer) using a clear filter, 2 second exposure and 2x binning settings.
Potency means the concentration at half of the fitted maximal effect.

## CCC(C)/C=C(C)/C=C/C1=CC2=CC(=O)C3(C)OC(C)(O)C(C(=O)OC)C3C2=CO1 (stereo not given)
[1]
  Potency: inactive

## CC(C)C[C@H](C(=O)O)c1cc(-c2ccc(C(F)(F)F)cc2)cc(-c2ccc(C(F)(F)F)cc2)c1
[1]
  Potency: 9.3 µM (active)

## COc1ccc2cc(-c3cc(-c4cc(Cl)cc(Cl)c4)nn3C(C)c3ccc(C(=O)NCCC(=O)O)cc3)ccc2c1 (stereo not given)
[1]
  Potency: inactive

## Cc1cc(C)c2c(c1)C(N(Cc1cc(C(F)(F)F)cc(C(F)(F)F)c1)c1nnn(C)n1)CCCN2CC1CCC(C(=O)O)CC1 (stereo not given)
[1]
  Potency: 16.5 µM (active)

## N#Cc1ccc(N2N=C3c4ccc(C(=O)O)cc4CC[C@@H]3[C@@H]2C2CCCC2)cc1Cl
[1]
  Potency: 14.7 µM (active)

## CCC(CC)(NC(=O)C(C)C)C(=O)N[C@@H](CCCN=C(N)N)C(=O)NC1(C(=O)NC(c2ccc(F)cc2)c2ccc(F)cc2)CCCC1
[1]
  Potency: inactive

## O=C(Nc1ccc(/C=C/c2ccc(NC(=O)c3cc(S(=O)(=O)O)c4cccnc4c3O)cc2S(=O)(=O)O)c(S(=O)(=O)O)c1)c1cc(S(=O)(=O)O)c2cccnc2c1O
[1]
  activity change, negative = inhibition: 59.5% [at 5.25 µM]

## COc1ccc(CCO[C@@H]2O[C@H](CO[C@H]3OC[C@](O)(CO)[C@H]3O)[C@@H](OC(=O)/C=C/c3ccc(O)c(O)c3)[C@H](O[C@@H]3O[C@@H](C)[C@H](O)[C@@H](O)[C@H]3O)[C@H]2O)cc1OC
[1]
  Potency: inactive

## CC(C)CC(=O)c1c(O)cc2c(c1O)C(CC(C)C)C1=C(O2)C(C)(C)C(=O)C(C)(C)C1=O (stereo not given)
[2]
  Potency: 18.8 µM (active)
[3]
  Potency: 13.3 µM (active)
[4]
  Potency: 13.3 µM (active)
[5]
  Potency: 11.8 µM (active)
[6]
  Potency: 14.9 µM (active)
[7]
  Potency: 7.49 µM (active)
[8]
  Potency: 10.6 µM (active)
[9]
  Potency: 13.3 µM (active)
[10]
  Potency: 16.6 µM (active)

## C[C@H]1CO[C@@H]2Cn3cc(C(=O)NCc4ccc(F)cc4F)c(=O)c(O)c3C(=O)N12
[1]
  Potency: inactive

## C=C1C(=O)O[C@H]2CC(=C)[C@H]3CC[C@@](C)(O)[C@@H]3CC12 (stereo not given in full)
[1]
  Potency: inactive

## COc1ccc2nccc(C(=O)CC[C@@H]3CCN(CC#Cc4cc(F)cc(F)c4F)C[C@@H]3C(=O)O)c2c1
[1]
  Potency: inactive
